In PubChem BioAssay (NCI):
About 83,000 compounds went through this panel and 20% of them were active in at least one assay; those are over-represented in the sample as a whole.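 In brief: 96-well plates, 48 h treatment, single concentration, percent growth endpoint.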 Values without a mark were called inactive. The source made the active and inactive calls. The calls were made as follows: active = growth percent below 10; inactive = the rest.

system: SW-620 colon; assay: NCI-60 one-dose screen, 48 h (100 = growth as untreated, 0 = no growth, -100 = all killed); settings: 10 µM unless noted

Row | Structure (SMILES) | growth
1 | Fc1ccc(C2=NN(c3ccccc3)C(c3sc(N(CCCl)CCCl)nc3Cl)C2)cc1 (centres undefined) | 84.4%
2 | CC[C@H](C)[C@H](NC(=O)Nc1ccccc1)C(=O)N(C)[C@H](C[C@@H](OC(C)=O)c1nc(C(=O)N[C@@H](Cc2ccccc2)C[C@H](C)C(=O)OC)cs1)C(C)C | 17%
3 | c1ccc(CCN2CCCCC2Cc2ccccc2)cc1 (centres undefined) | 107%
4 | CC(=O)O[C@H]1CCC2(C)C(=CCC3C2CCC2(C)/C(=N/OC(=O)c4ccc(N(CCCl)CCCl)cc4)CCC32)C1 (some centres undefined) | 84.1%
5 | O=C(N/N=C/c1ccc(N(CCCl)CCCl)cc1)c1cc(=O)[nH]c(=O)[nH]1 | 108%
6 | O=[As]c1ccc(C(=O)c2ccc(Oc3ccccc3)cc2)cc1 (centres undefined) | -82.6% (active)
7 | Cc1cc(NC(=O)NCCOc2ccc(N3C(N)=NC(N)=NC3(C)C)cc2Cl)ccc1S(=O)(=O)F | 23.4%
8 | COc1ccc2c(c1)NC1=C(C(=O)OC1)C2c1cc(OC)c(OC)c(OC)c1 (centres undefined) | 17.9%
9 | C=CCc1ccc(OC(=O)Cc2ccccc2)c(OC)c1 | 106%
10 | CC(C)(O)/C=C/C(=O)[C@](C)(O)[C@H]1[C@H](O)C[C@@]2(C)[C@@H]3CC=C4[C@@H](C=C(O)C(=O)C4(C)C)[C@]3(C)C(=O)C[C@]12C | -20% (active)
11 | C[C@]12CCc3sc(-c4ccc(Cl)cc4)nc3C1=CC[C@@H]1[C@@H]2CC[C@]2(C)C(=O)CC[C@@H]12 | 22.9%
12 | C=CCC1(CC)C(=O)NC(=S)NC1=O | 101%
13 | NC(Cc1ccc2c(c1)OCO2)c1ccc2c(c1)OCO2 (centres undefined) | 101%
14 | O=C(CF)N(O)c1ccc(/C=C/c2ccccc2)cc1 | 56.5%
15 | COc1ccc(/C=C(/C(=O)N2CCCC2)c2cc(OC)c(OC)c(OC)c2)cc1N | 25.6%
16 | Nc1nc(N)c(-c2ccc(Cl)c(Cl)c2)c(/C=C/c2ccc(S(=O)(=O)F)cc2)n1 | 78.5%
17 | Nc1c(Br)cc([N+](=O)[O-])cc1[N+](=O)[O-] | 103%
18 | Oc1ccc(O)c2c1C1(Cl)C(Cl)=C(Cl)C2(Cl)C1(Cl)Cl | 56.9%
19 | CN(C)P1(N(C)C)=NP(N(C)C)(N(C)C)=NP(N(C)C)(N(C)C)=N1 | 103%
20 | CCCCNCCc1ccccn1 | 103%

Row | Structure (SMILES) | growth
21 | CNC(=O)Oc1cccc(OC)c1 | 111%
22 | C=C=[CH][Sn]([c]1ccccc1)([c]1ccccc1)[c]1ccccc1 | -74.8% (active)
23 | NC(=O)SCC(=O)Nc1ccc([As](=O)(O)O)cc1 | 73.9%
24 | C[C@]12CC[C@H]3[C@@H](C[C@@H]4N=C(c5ccc(O)cc5)S[C@@]45C[C@H](O)CC[C@]35C)[C@@H]1CC[C@@H]2O | 71.7%
25 | CC1(C)N=C(N)N=C(N)N1c1ccc(CCCCc2ccc(S(=O)(=O)F)cc2)cc1 | 19.4%
26 | Nc1c(Br)cc2c3c(cccc13)-c1ccccc1-2 | 90.4%
27 | COc1cc2c(cc1OC)CN(C)C(C)C2 (centres undefined) | 100%
28 | CC(C)C1c2ccc(O)cc2Oc2nc(N)c(C#N)c(N)c21 (centres undefined) | 115%
29 | c1ccc2nc(OCCN3CC3)ccc2c1 | 64.8%
30 | CC1(C)N=C(N)N=C(N)N1c1ccc(CNC(=O)Nc2ccc(S(=O)(=O)F)c(Cl)c2)c(Cl)c1 | 12.5%
31 | c1ccc(-c2ccc3ccccc3[o+]2)cc1 | 92%
32 | CSc1ccccc1NP1(=O)OCC(C)([N+](=O)[O-])CO1 (centres undefined) | 101%
33 | CC1COC(=O)C1 (centres undefined) | 97.8%
34 | C[CH2][Pb]([CH2]C)([CH2]C)[O]C(=O)COc1ccccc1 | 6.03% (active)
35 | COc1ccc(/C=C\c2cc(OC)c(OC)c(OC)c2)cc1N/C=C\C(=O)c1c[nH]c2ccccc12 | 24.7%
36 | CCCC(C)(C)c1ccc2c(c1)OC(C)(C)[C@@H]1CC=C(C)C[C@@H]21 | 97.3%
37 | OC1(c2ccc(Cl)cc2Cl)c2ccccc2C2=NCCN21 (centres undefined) | 92.7%
38 | CC1(CF)NC(=O)NC1=O (centres undefined) | 106%
39 | O=C(Nc1ccc(S(=O)(=O)F)cc1)Oc1ccccc1 | 97%
